Reference: PubChem BioAssay (NCI)
About 79,000 compounds went through this panel and 15% of them were active in at least one assay; those are over-represented in the sample as a whole. Rule as the data show it: active = growth inhibition above about 70%; inactive = the rest.

How the values were obtained:
[1] = NCI Yeast Anticancer Drug Screen. Data for the rad50 strain (AID 155);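 also: 0% = growth of vehicle-only cultures of the same strain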; settings: S. cerevisiae rad50 strain growth inhibition; at 50.0 µM; active compounds read high
In short: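 Cells are treated with compound, grown, and their growth is then scored against vehicle-only cultures of the same repair-deficient yeast strain.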

[2] = NCI Yeast Anticancer Drug Screen. Data for the mec2-1 strain (AID 157); settings: S. cerevisiae mec2-1 strain, at 50.0 µM, active compounds read high
In short: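 Readout is yeast growth inhibition, normalised to vehicle-treated controls, in the mec2-1 strain exposed to compound.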

[3] = NCI Yeast Anticancer Drug Screen. Data for the sgs1 mgt1 strain (AID 161);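 also: 0% = growth of cultures given vehicle only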; settings: S. cerevisiae sgs1 mgt1 strain, at 50.0 µM, active compounds read high
In short: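 Compounds are added to genetically altered yeast, and growth is compared with cultures given vehicle alone to give percent inhibition.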

[4] = NCI Yeast Anticancer Drug Screen. Data for the cln2 rad14 strain (AID 165);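 also: 0% = growth equal to vehicle treated cultures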; settings: S. cerevisiae cln2 rad14 strain, at 50.0 µM, active compounds read high
In short: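 Relative to vehicle controls, growth inhibition of compound-treated cln2 rad14 yeast was recorded.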

[5] = NCI Yeast Anticancer Drug Screen. Data for the bub3 strain (AID 167); settings: S. cerevisiae bub3 mutant strain, at 50.0 µM, active compounds read high
In short: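 Part of a panel of yeast mutants defective in DNA damage repair or cell cycle regulation. Each strain is grown with compound, and inhibition is calculated relative to solvent-treated cultures.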

[6] = NCI Yeast Anticancer Drug Screen. Data for the mlh1 rad18 strain (AID 175); settings: S. cerevisiae mlh1 rad18 strain growth inhibition; at 50.0 µM; active compounds read high
In short: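 Test agents were incubated with a yeast strain of defined genotype (DNA damage repair defect). Inhibition of growth was derived by comparison with vehicle-exposed cultures.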

Measured: growth inhibition

O=C1CSC2=NC3=C(COC/C3=C\c3ccc(F)cc3)C(c3ccc(F)cc3)N12 (stereo not drawn)
inactive: [1] 16.6% | [2] 28.3% | [3] 41.9% | [4] 21.2% | [5] 30.1% | [6] 31.2%

O=S1(=O)C(c2ccc(F)cc2)=C(O)c2cc3ccccc3nc21
inactive: [1] 29.2% | [2] 30.9% | [3] 27% | [4] 21.4% | [5] -8.85% | [6] 23.2%

CCOC(=O)c1cnc2cc3c(cc2c1Nc1cccc(C)c1)OCO3
inactive: [1] -9.9% | [2] -5% | [3] -5.85% | [4] -57.8% | [5] -1.45% | [6] -6%

CCOC(=O)Cn1c(=O)[nH]c(=O)c2[nH]cnc21
inactive: [1] 9.85% | [2] -5.35% | [3] -1.3% | [4] 9.35% | [5] 13.3% | [6] 23.8%

O=C(/C(=C/c1ccccc1)N1CCOCC1)c1cccc2ccccc12
inactive: [1] 18.9% | [2] -2.15% | [3] 17.1% | [4] 14.7% | [5] 21.4% | [6] 19.9%

COC(=O)c1ccc(C2CCC(OC(c3ccccc3)c3ccccc3)CC2)cc1 (stereo not drawn)
inactive: [1] 39.6% | [2] -12.7% | [3] 26% | [4] -23.6% | [5] 0.85% | [6] -3.85%

N#Cc1ccccc1NC(=O)C(=O)C(C(=O)c1ccncc1)C1OC(=O)c2ccccc21 (stereo not drawn)
inactive: [1] -2.55% | [2] -17.1% | [3] -31.3% | [4] 10.1% | [5] -0.65% | [6] 5.3%

CC(Oc1cc2oc(=O)cc(-c3ccccc3)c2cc1Cl)C(=O)O (stereo not drawn)
inactive: [1] -13.6% | [2] 9.45% | [3] 7.05% | [4] 14.7% | [5] -9.35% | [6] -7.1%

Cc1cc2nc(CCC(=O)O)c(=O)[nH]c2cc1C
inactive: [1] -22.4% | [2] -24.6% | [3] -4.05% | [4] 13.8% | [5] -24% | [6] -28.8%

COC(=O)c1cc(CC2Cc3cc4c(cc3C2)CCC4)cc2c1CCC2
inactive: [1] -16.7% | [2] -8.85% | [3] -29.1% | [4] 15.3% | [5] 0.7% | [6] -1.25%

FC(F)(F)C(F)(F)C(F)(F)c1nnnn1-c1ccccc1
inactive: [1] 10.8% | [2] -0.8% | [3] -17.1% | [4] 3.3% | [5] -13.3% | [6] -17.1%

CCC(C)[N-]c1cccc[n+]1[O-].CCC(C)[N-]c1cccc[n+]1[O-].[Cu+2] (stereo not drawn)
inactive: [1] 8.3% | [2] -3.9% | [3] -9.8% | [4] -2% | [5] -18.3% | [6] -18.4%

CCOC(=O)c1ccc(NC(=O)c2ccc(Cl)cc2Cl)cc1
inactive: [1] -7.7% | [2] 18.6% | [3] 6.5% | [4] -18.1% | [5] 36.6% | [6] -4.25%

O=c1[nH]c(C(F)(F)F)c(CCc2ccccc2)c(=O)[nH]1
inactive: [1] 3.5% | [2] 20.1% | [3] 36.9% | [4] -3.8% | [5] 36.3% | [6] 29.8%

CCNC(=S)NNC(=O)c1ccc(N=NN(C)C)cc1
inactive: [1] -5.15% | [2] 12.8% | [3] 10.3% | [4] -13.4% | [5] 14.8% | [6] 10.9%

NS(=O)(=O)c1ccc(NC(=S)/N=C/c2c(O)c3ccccc3oc2=O)cc1
inactive: [1] 6.2% | [2] -4.45% | [3] 16.3% | [4] -18.9% | [5] -10.4% | [6] 12.6%

CCOC(=O)c1sc(Nc2cc(Cl)ccc2Cl)nc1C
inactive: [1] -6.2% | [2] -19.6% | [3] -9.2% | [4] -2% | [5] -8.3% | [6] -15.1%

CCc1ccc[n+](-c2ccncc2CC)c1
inactive: [1] -7.9% | [2] -9.55% | [3] -9.15% | [4] -12.9% | [5] 2.8% | [6] -9.8%

Cc1ccc(N2CCCCN(c3ccc(C)cc3)/C(c3ccccc3)=C\2c2ccccc2)cc1
inactive: [1] -8.55% | [2] -7.3% | [3] -7% | [4] -8.2% | [5] -1.35% | [6] -29.9%

CC1(C)OC[C@@H](O)[C@H](Br)CO1
inactive: [1] -14.7% | [2] -36% | [3] -20.9% | [4] -3.95% | [5] -32.9% | [6] -28.1%

CCN(CC)CCS(=O)(=O)CCS(=O)(=O)CCN(CC)CC
inactive: [1] 18.5% | [2] 10.9% | [3] 25.2% | [4] 25.2% | [5] 4.4% | [6] 14.2%

c1ccc2c(c1)CCC(C1=NC3CCCCC3N1)=N2 (stereo not drawn)
inactive: [1] -1.25% | [2] 3.7% | [3] 1.1% | [4] -47.3% | [5] 6.3% | [6] 1.85%

CCCCCCCCCCCCCCCC(O)S(=O)(=O)O (stereo not drawn)
inactive: [1] -27.2% | [2] -24.9% | [3] -10.1% | [4] 0.55% | [5] -29.4% | [6] -23.9%

OCCCCN1CCCCC1
inactive: [1] -1% | [2] -1.95% | [3] -13.2% | [4] 2.5% | [5] -0.85% | [6] -5.05%

CC(=O)Nc1ccc(S(=O)(=O)c2ccc(NC(C)=O)cc2)cc1
inactive: [1] -10.6% | [2] -10.1% | [3] -48.5% | [4] -6.2% | [5] -26.5% | [6] -40.8%

CC1CC(C[N+](=O)[O-])CC2(C1)OCCO2 (stereo not drawn)
inactive: [1] -1.5% | [2] -25.3% | [3] -28.6% | [4] 5.1% | [5] -28.8% | [6] -5.15%

Cc1cccc(C(=O)O)n1.[Cu+2]
inactive: [1] -20.6% | [2] 7.6% | [3] -19.4% | [4] -69.9% | [5] -27.6% | [6] -11.6%

CCOC(=O)/C=C/C(=O)O.[Cu+2]
inactive: [1] 5.2% | [2] -14.3% | [3] -4% | [4] -13.7% | [5] -17.2% | [6] 11.9%

CC1(O)OC(=O)c2ccc3ccccc3c21 (stereo not drawn)
inactive: [1] -11.4% | [2] -19.9% | [3] -9.35% | [4] 14.9% | [5] -20.8% | [6] 11%

CCOC(=O)Cc1cccnc1N
inactive: [1] -3.15% | [2] -9.45% | [3] -19.9% | [4] -3.9% | [5] 1% | [6] -2.25%

NC(N)=Nc1nc2ccccc2[nH]1
inactive: [1] 15.9% | [2] -2.85% | [3] 19.4% | [4] -26.4% | [5] 11.7% | [6] 18.1%

COc1cccc([B-]23OCC[N+]2(CNC(=O)c2ccccc2O)CCO3)c1 (stereo not drawn)
inactive: [1] 29.6% | [2] 2.95% | [3] 12.9% | [4] 6.75% | [5] -3.25% | [6] 19.4%

CCCNC(=S)N=Nc1c(O)[nH]c2ccccc12
inactive: [1] -46.2% | [2] -55.8% | [3] -25.1% | [4] -31.5% | [5] -22.2% | [6] -11.2%

CCOC(=O)C(Cc1c[nH]c2ccccc12)NC(C)=O (stereo not drawn)
inactive: [1] 22.2% | [2] 28.6% | [3] 23.6% | [4] -9.9% | [5] 41.9% | [6] 19.2%

O=C1OC(=O)C2C3C=CC(CC3)C12 (stereo not drawn)
inactive: [1] -1.35% | [2] 4% | [3] -13.3% | [4] -65% | [5] -31.1% | [6] -0.1%

CCOc1ccc(N2N=C(C)CCC2=O)cc1
inactive: [1] 6.2% | [2] 1.9% | [3] 5.15% | [4] -10.6% | [5] 6.15% | [6] 0.2%

CNc1ncnc2c(C3OC(CO)C(O)C3O)[nH]nc12 (stereo not drawn)
inactive: [1] 16% | [2] 10.8% | [3] 6.6% | [4] 20.8% | [5] -0.8% | [6] 13.4%

O=S(=O)(Oc1cccc2ccccc12)c1ccccc1
inactive: [1] -2.7% | [2] -2.5% | [3] -5.05% | [4] -5.45% | [5] 0.95% | [6] 8.4%
